From ChEMBL document CHEMBL1961873, “Compounds: GSK PKIS; Assays: Nanosyn kinase panel” (2012)

Experiments:
[1] = target: Casein kinase I isoform gamma-2 (Homo sapiens) (UniProt P78368); settings: at 1 µM
[2] = target: Casein kinase I isoform gamma-3 (Homo sapiens) (UniProt Q9Y6M4); settings: at 0.1 µM
[3] = target: Casein kinase I isoform gamma-3 (Homo sapiens) (UniProt Q9Y6M4); settings: at 1 µM
[4] = target: Cyclin-dependent kinase 1 (Homo sapiens) (UniProt P06493); settings: at 0.1 µM
[5] = target: Cyclin-dependent kinase 1 (Homo sapiens) (UniProt P06493); settings: at 1 µM
[6] = target: Cyclin-dependent kinase 2 (Homo sapiens) (UniProt P24941); settings: at 0.1 µM
[7] = target: Cyclin-dependent kinase 2 (Homo sapiens) (UniProt P24941); settings: at 1 µM
[8] = target: Cyclin-dependent kinase 2 (Homo sapiens) (UniProt P24941); settings: at 0.1 µM; remark: listed apart in the source
[9] = target: Cyclin-dependent kinase 2 (Homo sapiens) (UniProt P24941); settings: at 1 µM; remark: listed apart in the source
[10] = target: CDK3/Cyclin E (Homo sapiens) (UniProt P24864+Q00526); settings: at 0.1 µM;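 also: reported percentages are mean inhibition values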
Chain of CDK3/Cyclin E (Homo sapiens) (P24864 whole entry, looked up): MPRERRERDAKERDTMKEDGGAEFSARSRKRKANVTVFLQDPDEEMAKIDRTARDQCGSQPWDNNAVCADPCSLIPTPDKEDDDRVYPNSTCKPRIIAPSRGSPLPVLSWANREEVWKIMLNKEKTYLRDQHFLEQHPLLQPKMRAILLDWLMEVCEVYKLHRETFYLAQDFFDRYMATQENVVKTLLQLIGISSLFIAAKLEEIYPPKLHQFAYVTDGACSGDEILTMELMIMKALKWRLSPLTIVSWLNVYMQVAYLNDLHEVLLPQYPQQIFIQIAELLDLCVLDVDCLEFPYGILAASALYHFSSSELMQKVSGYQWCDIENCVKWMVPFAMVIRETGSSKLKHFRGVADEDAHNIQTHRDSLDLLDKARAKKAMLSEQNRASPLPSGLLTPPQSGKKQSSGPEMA
Chain of CDK3/Cyclin E (Homo sapiens) (Q00526 whole entry, looked up): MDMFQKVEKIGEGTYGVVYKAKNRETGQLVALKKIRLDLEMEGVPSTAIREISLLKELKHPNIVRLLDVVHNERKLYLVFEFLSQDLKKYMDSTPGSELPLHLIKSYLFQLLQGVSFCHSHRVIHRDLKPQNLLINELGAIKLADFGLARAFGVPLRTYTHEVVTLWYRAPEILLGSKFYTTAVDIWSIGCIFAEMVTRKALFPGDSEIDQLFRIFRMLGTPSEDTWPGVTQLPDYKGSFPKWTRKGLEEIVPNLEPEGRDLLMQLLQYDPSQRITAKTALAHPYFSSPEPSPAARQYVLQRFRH

Chain of Casein kinase I isoform gamma-2 (Homo sapiens) (P78368 whole entry, looked up, canonical isoform): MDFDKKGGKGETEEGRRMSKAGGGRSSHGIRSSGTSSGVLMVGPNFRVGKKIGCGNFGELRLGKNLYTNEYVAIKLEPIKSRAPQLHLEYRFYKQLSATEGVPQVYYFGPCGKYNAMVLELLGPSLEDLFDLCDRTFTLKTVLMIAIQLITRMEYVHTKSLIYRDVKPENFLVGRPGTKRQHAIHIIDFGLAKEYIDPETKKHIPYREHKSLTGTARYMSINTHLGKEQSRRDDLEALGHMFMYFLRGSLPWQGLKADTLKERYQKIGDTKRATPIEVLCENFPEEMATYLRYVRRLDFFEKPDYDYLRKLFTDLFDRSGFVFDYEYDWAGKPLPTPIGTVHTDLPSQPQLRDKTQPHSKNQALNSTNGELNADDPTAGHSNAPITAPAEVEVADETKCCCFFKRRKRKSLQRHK
Chain of Casein kinase I isoform gamma-3 (Homo sapiens) (Q9Y6M4 whole entry, looked up, canonical isoform): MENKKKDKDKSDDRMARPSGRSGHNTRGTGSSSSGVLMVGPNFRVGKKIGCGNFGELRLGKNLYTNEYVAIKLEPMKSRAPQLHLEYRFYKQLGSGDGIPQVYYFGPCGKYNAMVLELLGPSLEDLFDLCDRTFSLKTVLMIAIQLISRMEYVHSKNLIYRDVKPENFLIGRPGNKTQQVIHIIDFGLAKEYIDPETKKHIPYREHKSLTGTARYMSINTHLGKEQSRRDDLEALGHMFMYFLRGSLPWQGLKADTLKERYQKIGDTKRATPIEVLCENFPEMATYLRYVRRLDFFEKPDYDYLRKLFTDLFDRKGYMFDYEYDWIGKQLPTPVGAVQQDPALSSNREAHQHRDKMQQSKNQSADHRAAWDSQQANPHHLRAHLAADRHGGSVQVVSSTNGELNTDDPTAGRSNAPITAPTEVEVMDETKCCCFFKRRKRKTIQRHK
Chain of Cyclin-dependent kinase 1 (Homo sapiens) (P06493 whole entry, looked up): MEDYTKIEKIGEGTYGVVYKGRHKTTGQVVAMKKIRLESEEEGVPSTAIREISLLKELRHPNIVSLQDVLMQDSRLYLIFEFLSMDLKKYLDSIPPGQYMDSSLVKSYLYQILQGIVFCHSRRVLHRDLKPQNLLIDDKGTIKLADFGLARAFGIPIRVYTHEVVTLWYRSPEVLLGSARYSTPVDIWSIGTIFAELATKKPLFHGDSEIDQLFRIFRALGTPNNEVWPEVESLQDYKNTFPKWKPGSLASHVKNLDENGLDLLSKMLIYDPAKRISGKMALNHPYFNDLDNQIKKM

For `Fc1ccc(-c2ncn(C3CCNCC3)c2-c2ccnc(Oc3ccccc3)n2)cc1`, the inhibition [1] was 2.3%, the inhibition [2] was -1.46% and the inhibition [3] was 10%. For the same molecule, the inhibition [4] was -3.4%, the inhibition [5] was -1.98% and the inhibition [6] was -3.24%. The inhibition [7] was -1.87%, the inhibition [8] was -2.35% and the inhibition [9] was -0.94%. For the same molecule, the inhibition [10] was -3.17%.

In the case of `CCn1c(-c2nonc2N)nc2c(C#CC(C)(C)O)ncc(OC[C@@H]3CCCN3)c21`, the inhibition [1] is reported as 2.18%, the inhibition [2] is reported as 0.87% and the inhibition [3] is reported as 3.35%. The inhibition [4] was -0.63%, the inhibition [5] was 0.58% and the inhibition [6] was -1.52%. For the same molecule, the inhibition [7] was -0.07%, the inhibition [8] was -0.64% and the inhibition [9] was -0.07%. The inhibition [10] was -0.42%.

Work on `COc1cc(C=NNc2ncnc3c2cnn3Cc2ccccc2)ccc1O` yielded an inhibition [1] of -3.09%, an inhibition [2] of 0.15% and an inhibition [3] of -1.86%. The inhibition [4] was 3.83%, the inhibition [5] was 14.8% and the inhibition [6] was 0.83%. It also gave an inhibition [7] of 0.3%, an inhibition [8] of -0.38% and an inhibition [9] of 6.08%. The inhibition [10] was 0.9%.

In the case of `COc1cc2c(cc1Nc1nc(Nc3ccsc3C(N)=O)c3cc[nH]c3n1)N(C(=O)CN(C)C)CCC2`, the inhibition [1] is reported as -7.97%, the inhibition [2] is reported as 1.11% and the inhibition [3] is reported as 10.3%. It also gave an inhibition [4] of 5.37%, an inhibition [5] of 6.76% and an inhibition [6] of 4.39%. For the same molecule, the inhibition [7] was 6.12%, the inhibition [8] was 0.86% and the inhibition [9] was -1.41%. It also gave an inhibition [10] of 0.3%.

Work on `CCn1c(-c2nonc2N)nc2c(C#CCN)ncc(OCCCN)c21` yielded an inhibition [1] of -2.49%, an inhibition [2] of -1.84% and an inhibition [3] of -2.94%. It also gave an inhibition [4] of 3.69%, an inhibition [5] of 2.18% and an inhibition [6] of 0.26%. For the same molecule, the inhibition [7] was 0.59%, the inhibition [8] was 2.03% and the inhibition [9] was 2.69%. For the same molecule, the inhibition [10] was 2.51%.

In the case of `CCn1c(-c2nonc2N)nc2c(C#CC(C)(C)O)ncc(OCC3CCNCC3)c21`, the inhibition [1] is reported as 0.7%, the inhibition [2] is reported as -1.65% and the inhibition [3] is reported as -0.62%. The inhibition [4] was -0.87%, the inhibition [5] was 4.13% and the inhibition [6] was -0.3%. For the same molecule, the inhibition [7] was 4.17%, the inhibition [8] was 6.49% and the inhibition [9] was 9.55%. It also gave an inhibition [10] of 7.2%.

Work on `COc1cccc(COc2cc(-n3cnc4ccccc43)sc2C(N)=O)c1` yielded an inhibition [1] of 1.17%, an inhibition [2] of 0.42% and an inhibition [3] of 1.21%. The inhibition [4] was 0.45%, the inhibition [5] was -0.26% and the inhibition [6] was 0.15%. The inhibition [7] was -0.04%, the inhibition [8] was -0.91% and the inhibition [9] was -0.85%. It also gave an inhibition [10] of -1.38%.

Molecule `NS(=O)(=O)c1ccc(-c2ccc3c(NC(=O)C4CC4)n[nH]c3c2)cc1` has an inhibition [1] of 1.7%, an inhibition [2] of 0.52% and an inhibition [3] of -0.19%. It also gave an inhibition [4] of 0.48%, an inhibition [5] of 5.13% and an inhibition [6] of 2.91%. It also gave an inhibition [7] of 13.4%, an inhibition [8] of 2.18% and an inhibition [9] of 5.85%. It also gave an inhibition [10] of 2.19%.

`NS(=O)(=O)c1ccc(N/C=C2\C(=O)Nc3ccc4ncsc4c32)cc1` showed an inhibition [1] of 11.1%, an inhibition [2] of 5.65% and an inhibition [3] of 14.4%. For the same molecule, the inhibition [4] was 25%, the inhibition [5] was 62.4% and the inhibition [6] was 82.7%. The inhibition [7] was 94.4%, the inhibition [8] was 70.8% and the inhibition [9] was 75%. The inhibition [10] was 75.5%.

Work on `NC(=O)c1sc(-n2cnc3cc(C(F)(F)F)ccc32)cc1OCc1ccccc1Br` yielded an inhibition [1] of 0.89%, an inhibition [2] of 1.52% and an inhibition [3] of 1.06%. The inhibition [4] was 0.9%, the inhibition [5] was 4.47% and the inhibition [6] was 0.47%. It also gave an inhibition [7] of 2.92%, an inhibition [8] of 0.99% and an inhibition [9] of 3.19%. For the same molecule, the inhibition [10] was -1.34%.

`CCn1c(-c2nonc2N)nc2c(C#CC(C)(C)O)nc(O[C@@H](CN)c3ccccc3)cc21` gave an inhibition [1] of 4.43%, an inhibition [2] of -0.48% and an inhibition [3] of 9.88%. The inhibition [4] was 4.13%, the inhibition [5] was 4.92% and the inhibition [6] was 2.07%. For the same molecule, the inhibition [7] was 4.12%, the inhibition [8] was 2.92% and the inhibition [9] was 4.27%. For the same molecule, the inhibition [10] was 3.62%.

`Nc1nonc1-c1nc2cnccc2n1C1CCCCC1` showed an inhibition [1] of 0.45%, an inhibition [2] of -1.94% and an inhibition [3] of 1.85%. It also gave an inhibition [4] of 5.2%, an inhibition [5] of 24.5% and an inhibition [6] of 7.81%. For the same molecule, the inhibition [7] was 44.6%, the inhibition [8] was 8.62% and the inhibition [9] was 41.5%. It also gave an inhibition [10] of 4.5%.

For `Cc1cc(-c2ccco2)cc(C)c1/C=C/c1cncc(-c2nn[nH]n2)c1`, the inhibition [1] was 1.08%, the inhibition [2] was 0.9% and the inhibition [3] was 2.3%. It also gave an inhibition [4] of 0.87%, an inhibition [5] of 2.16% and an inhibition [6] of 0.49%. For the same molecule, the inhibition [7] was 1.75%, the inhibition [8] was 0.38% and the inhibition [9] was 2.54%. For the same molecule, the inhibition [10] was -0.91%.

Molecule `COc1cccc(-n2ncc3c(N/N=C/c4ccncc4)ncnc32)c1` has an inhibition [1] of 9.79%, an inhibition [2] of 5.28% and an inhibition [3] of 6.59%. The inhibition [4] was 45%, the inhibition [5] was 81.8% and the inhibition [6] was 47%. It also gave an inhibition [7] of 76.8%, an inhibition [8] of 24.6% and an inhibition [9] of 65.2%. The inhibition [10] was 12.2%.
